The results in this text go back to PubChem BioAssay (Tox21).

Assay [1] can be described thus: qHTS assay to identify small molecule agonists of the estrogen receptor alpha (ER-alpha) signaling pathway in the presence of an antagonist - cell viability counter screen (AID 1259386).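 Also: cells exposed to compounds for 22 h at 37 °C before the viability read; nearly all actives have a fitted effect of over 30% in size.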 Also: potency is read from the fitted curve at half-maximal effect. The method, boiled down: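 Cell viability in VM7Luc4E2 cells (endogenous full-length ER-alpha) measured by CellTiter-Fluor fluorescence in the same wells as the luciferase screen. Cells pre-cultured 5 days in charcoal-stripped serum, then treated 22 h with compounds at 15 concentrations plus 10.0nM ICI-182,780.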
On the technique in general: In qHTS, concentration-response curves come from the screen itself.

Assay [2] deals with Progesterone receptor (Homo sapiens) (UniProt P06401). As to the kind of experiment: qHTS assay to identify small molecule agonists of the progesterone receptor (PR) signaling pathway (AID 1346784; calls by dose curve; also: nearly all actives have a fitted effect of over 30% in size). The method, boiled down:
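Reporter assay, GripTite PR-UAS-bla HEK 293T cells: 16 hr exposure to DMSO-dissolved compounds at 37C, 5% CO2, in steroid-depleted (2% charcoal-stripped FBS) medium; beta-lactamase measured by FRET fluorescence.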

For assay [3] the target is unchanged. As to the kind of experiment: qHTS assay to identify small molecule antagonists of the progesterone receptor (PR) signaling pathway (AID 1346795; active = well fitted inhibition curve with a large enough effect in the signal ratio in the repeat runs, not every such curve was filed as active; the % refers to the signal ratio; also: potency is read from the fitted curve at half-maximal effect). The method, boiled down:
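Stimulus R5020 at 1 nM final; cells HEK293T PR-UAS-bla; medium with 2% charcoal-stripped FBS; compound exposure 16 hr at 37C, 5% CO2; detection by FRET beta-lactamase substrate, 2 hr, room temperature.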

Assay [4] in a line: qHTS assay to identify small molecule antagonists of the progesterone receptor (PR) signaling pathway - cell viability counter screen (AID 1346798). Also: series mostly up to about 92 µM; nearly all actives have a fitted effect of over 50% in size. The method in brief:
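In the same plates used for the beta-lactamase readout, cell viability of compound- and R5020-treated PR-UAS-bla HEK293T cells (16 hr, 37C) was assessed by CellTiter-Glo luminescence.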

Assay [5] in a line: qHTS assay to identify small molecule agonists of the progesterone receptor (PR) signaling pathway - cell viability counter screen (AID 1346799; calls by dose curve; also: nearly all actives have a fitted effect of over 45% in size). The method in brief:
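Multiplexed viability read: CellTiter-Glo luminescence, 30 min RT, following LiveBLAzer FRET measurement on PR-UAS-bla HEK293T cells exposed to compounds 16 hr.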

Assay [6] can be described thus: qHTS assay to identify small molecule antagonists of the TGF-beta/Smad signaling pathway - cell viability counter screen (AID 1346824). Also: nearly all actives have a fitted effect of over 50% in size. The method in brief: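 Cytotoxicity counter-screen run in the same wells as the beta-lactamase Smad reporter read: CellTiter-Glo luminescence after 30 min at room temperature. HEK 293T SBE-bla cells had 5 hr compound exposure at 37 C with TGF-beta1 (0.25 ng/mL stock).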

A short description of assay [7]: qHTS assay to identify small molecule agonists of the TGF-beta/Smad signaling pathway - cell viability counter screen (AID 1346829). Also: top concentration of the series differs between compounds; nearly all actives have a fitted effect of over 45% in size. The method, boiled down:
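Compound-treated SBE-bla HEK 293T cells (5 hr, 37 C) were assessed for viability with CellTiter-Glo in parallel with the reporter read.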

Assay [8] can be described thus: qHTS assay to identify small molecule agonists of the TGF-beta/Smad signaling pathway (AID 1346859; active = well fitted activation curve with a large enough effect in the signal ratio in the repeat runs, not every such curve was filed as active; the % refers to the signal ratio; also: series mostly up to about 77 µM). The method, boiled down: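 Screening used HEK 293T SBE-bla cells at 4,000/well. Test agents: 5 hr, 37 C. Detection: FRET substrate, 2 hr RT, then excitation 405 nm with emissions at 460 and 530 nm.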
The target in assay [9] is Thyrotropin-releasing hormone receptor (Homo sapiens) (UniProt P34981). As to the kind of experiment: qHTS assay to identify small molecule antagonists of the thyrotropin-releasing hormone receptor (TRHR) signaling pathway (AID 1346877; active = well fitted inhibition curve with a large enough effect in the repeat runs, not every such curve was filed as active; also: series mostly up to about 51 µM). The method, boiled down:
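TRHR-expressing HEK293 cells loaded with calcium dye for 2 h at 37 C; compounds pre-incubated 5 min at room temperature before TRH challenge at 1 nM final. Intracellular calcium fluorescence read kinetically for 3 min; 15 concentrations in triplicate.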

Assay [10] shares this target. As to the kind of experiment: qHTS assay to identify small molecule agonists of the thyrotropin-releasing hormone receptor (TRHR) signaling pathway (AID 1346891; calls by dose curve; also: series mostly up to about 58 µM). The method in brief:
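Readout was intracellular calcium fluorescence in TRHR-Hek293 cells. Cells were incubated 18 h, dye-loaded 2 h at 37 °C, and treated with compound in agonist mode.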

A short description of assay [11]: Human pregnane X receptor (PXR) small molecule agonists, qHTS cell viability counter screen (AID 1346977). Also: nearly all actives have a fitted effect of over 50% in size. The method, boiled down: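 In each well, the PXR reporter HepG2 line was checked for viability: CellTiter-Fluor reagent added 23hr post-dosing, fluorescence read after 1hr incubation at 37C.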
A short description of assay [12]: Caspase-3/7 induction in HepG2 cells by small molecules, qHTS assay (AID 1346978). Also: nearly all actives have a fitted effect of over 15% in size. Also: potency is read from the fitted curve at half-maximal effect. The method in brief:
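Caspase-3/7 induction was measured by Caspase-Glo 3/7 luminescence (30 min, room temperature) after a 17 hr compound exposure of wild-type HepG2 cells seeded at 2,000 per well and pre-incubated 5 hr.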

The nature of assay [13]: Caspase-3/7 induction in CHO-K1 cells by small molecules, qHTS cell viability counter screen (AID 1346979). Also: nearly all actives have a fitted effect of over 35% in size. Also: potency is read from the fitted curve at half-maximal effect. The method, boiled down:
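Following a 5hr settling period, CHO-K1 cells at 1,500 per well received DMSO-dissolved compounds. Cell viability was quantified 16hr later by CellTiter-Fluor fluorescence, measured after 1hr with reagent at 37C.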

The nature of assay [14]: Caspase-3/7 induction in CHO-K1 cells by small molecules, qHTS assay (AID 1346980). Also: nearly all actives have a fitted effect of over 15% in size. The method, boiled down:
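Luminescent Caspase-Glo 3/7 read (30min, room temperature) quantified apoptosis induction. Cells were wild-type CHO-K1, treated with compound for 17hr at 37 C and 5% CO2.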

A short description of assay [15]: Caspase-3/7 induction in HepG2 cells by small molecules, qHTS cell viability counter screen (AID 1346981). Also: nearly all actives have a fitted effect of over 30% in size. Also: potency is read from the fitted curve at half-maximal effect. The method in brief:
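Wild-type HepG2 cells, 2,000/well, settled 5 hr at 37 C, 5% CO2 before compound addition. Viability read by CellTiter-Fluor fluorescence, reagent added after 16 hr compound exposure, then 1 hr at 37C, in the same wells as the caspase read.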

The target in assay [16] is Nuclear receptor subfamily 1 group I member 2 (Homo sapiens) (UniProt O75469). As to the kind of experiment: Human pregnane X receptor (PXR) small molecule agonists, qHTS assay (AID 1346982). Also: nearly all actives have a fitted effect of over 35% in size. Also: potency is read from the fitted curve at half-maximal effect. The method, boiled down: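 PXR-Luc HepG2 reporter cells (CYP3A4-driven luciferase) in 5% charcoal-stripped FBS medium, plated 5 h before compound addition, then treated 24 h at 37C. Luciferase read by ONE-Glo luminescence after 30 min at room temperature.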

For assay [17], the target named is Nuclear receptor subfamily 1 group I member 2 (Rattus norvegicus) (UniProt Q9R1A7). As to the kind of experiment: Rat pregnane X receptor (rPXR) activation by small molecules, qHTS assay (AID 1346983). Also: nearly all actives have a fitted effect of over 20% in size. Also: potency is read from the fitted curve at half-maximal effect. The conditions noted are these: rPXR luciferase reporter cells, One-Glo luminescence, 24 h; max activation: active compounds read high. The method in brief: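 Luminescent readout (One-Glo luciferase, 30 min room temperature) followed 24 hr compound treatment at 37 C of rPXR cells plated 2,000 per well and preincubated 5hr; qHTS format with compounds delivered in DMSO.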

Assay [18] has as its target Nuclear receptor subfamily 1 group I member 2 (Homo sapiens) (UniProt O75469). As to the kind of experiment: CYP3A4 induction through human pregnane X receptor (PXR) by small molecules, qHTS assay (AID 1346984). Also: nearly all actives have a fitted effect of over 40% in size. The method, boiled down:
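DPX-2 HepG2 cells carrying a PXR response element and CYP3A4-promoter luciferase construct, treated with compounds 24 hr at 37C. Then P450-Glo CYP3A4 Luciferin-IPA substrate (3uM final) for 3 hr at 37C, One-Glo added, luminescence read.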

The target is the same in assay [19]. As to the kind of experiment: Human pregnane X receptor (PXR) activation by small molecules, qHTS assay (AID 1346985). Also: nearly all actives have a fitted effect of over 40% in size. The method, boiled down:
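DPX-2 cells (HepG2 co-transfected with a PXR response element and a CYP3A4-promoter luciferase construct) were seeded at 2,000 per well, rested 5 hr at 37C, then exposed to DMSO-dissolved compounds for 24 hr. Activation was read as luciferase luminescence.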

For assay [20], the target named is Cytochrome P450 2D6 (Homo sapiens) (UniProt P10635). As to the kind of experiment: Cytochrome P450 Family 2 Subfamily D Member 6 (CYP2D6) small molecule antagonists: luciferase reporter qHTS assay (AID 1671196). Also: nearly all actives have a fitted effect of over 50% in size. Also: potency is read from the fitted curve at half-maximal effect. The method in brief:
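Cell-free P450-Glo system: CYP2D6 with proluciferin substrate was pre-incubated with compound for 10 min, then reacted with NADPH regeneration for 1 h at room temperature. Luciferin product was detected after 20 min, and data were reported as relative luminescence units.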
(In general: A reporter such as luciferase makes a cellular process visible.)

SMILES strings stand for the structures. “And” between values parts separate entries of the source, which are not always exact repeats. Equal values may be shown once. A number with no mark means an inactive call. Records with an inconclusive call do not appear. The source made the active and inactive calls. Unless noted, calls follow the shape of the dose curve; as a rule, active = well fitted curve in the direction sought with a large enough effect in the repeat runs; inconclusive = weak or mixed curves; inactive = no such curve, though single readings can be large; an effect the other way counts as inactive or inconclusive.
% is scaled to controls: 0 for no effect and ±100 for the full control effect.

Sequence of Thyrotropin-releasing hormone receptor (Homo sapiens) (P34981 whole entry, looked up): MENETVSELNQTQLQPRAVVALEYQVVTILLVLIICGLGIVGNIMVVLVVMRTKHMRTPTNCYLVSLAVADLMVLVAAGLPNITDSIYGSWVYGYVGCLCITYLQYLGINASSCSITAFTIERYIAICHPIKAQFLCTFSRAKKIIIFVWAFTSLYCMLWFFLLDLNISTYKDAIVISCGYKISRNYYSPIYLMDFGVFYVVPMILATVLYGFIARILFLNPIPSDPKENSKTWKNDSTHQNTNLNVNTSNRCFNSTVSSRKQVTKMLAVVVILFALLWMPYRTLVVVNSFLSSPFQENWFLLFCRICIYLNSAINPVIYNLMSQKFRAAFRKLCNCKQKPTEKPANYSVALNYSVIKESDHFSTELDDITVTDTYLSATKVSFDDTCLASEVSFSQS
Sequence of Nuclear receptor subfamily 1 group I member 2 (Homo sapiens) (O75469 whole entry, looked up): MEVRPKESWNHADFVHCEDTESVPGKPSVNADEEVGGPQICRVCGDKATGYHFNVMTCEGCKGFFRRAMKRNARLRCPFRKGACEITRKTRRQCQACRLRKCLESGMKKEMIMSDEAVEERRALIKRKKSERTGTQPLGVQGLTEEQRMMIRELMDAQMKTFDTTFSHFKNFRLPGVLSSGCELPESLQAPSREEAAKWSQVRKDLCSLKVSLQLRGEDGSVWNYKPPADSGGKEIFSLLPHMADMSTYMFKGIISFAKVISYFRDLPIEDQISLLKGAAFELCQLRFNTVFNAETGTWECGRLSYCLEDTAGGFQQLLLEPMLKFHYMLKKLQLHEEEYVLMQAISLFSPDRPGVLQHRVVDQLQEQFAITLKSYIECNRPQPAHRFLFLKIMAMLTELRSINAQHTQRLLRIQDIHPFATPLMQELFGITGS
Sequence of Progesterone receptor (Homo sapiens) (P06401 whole entry, looked up): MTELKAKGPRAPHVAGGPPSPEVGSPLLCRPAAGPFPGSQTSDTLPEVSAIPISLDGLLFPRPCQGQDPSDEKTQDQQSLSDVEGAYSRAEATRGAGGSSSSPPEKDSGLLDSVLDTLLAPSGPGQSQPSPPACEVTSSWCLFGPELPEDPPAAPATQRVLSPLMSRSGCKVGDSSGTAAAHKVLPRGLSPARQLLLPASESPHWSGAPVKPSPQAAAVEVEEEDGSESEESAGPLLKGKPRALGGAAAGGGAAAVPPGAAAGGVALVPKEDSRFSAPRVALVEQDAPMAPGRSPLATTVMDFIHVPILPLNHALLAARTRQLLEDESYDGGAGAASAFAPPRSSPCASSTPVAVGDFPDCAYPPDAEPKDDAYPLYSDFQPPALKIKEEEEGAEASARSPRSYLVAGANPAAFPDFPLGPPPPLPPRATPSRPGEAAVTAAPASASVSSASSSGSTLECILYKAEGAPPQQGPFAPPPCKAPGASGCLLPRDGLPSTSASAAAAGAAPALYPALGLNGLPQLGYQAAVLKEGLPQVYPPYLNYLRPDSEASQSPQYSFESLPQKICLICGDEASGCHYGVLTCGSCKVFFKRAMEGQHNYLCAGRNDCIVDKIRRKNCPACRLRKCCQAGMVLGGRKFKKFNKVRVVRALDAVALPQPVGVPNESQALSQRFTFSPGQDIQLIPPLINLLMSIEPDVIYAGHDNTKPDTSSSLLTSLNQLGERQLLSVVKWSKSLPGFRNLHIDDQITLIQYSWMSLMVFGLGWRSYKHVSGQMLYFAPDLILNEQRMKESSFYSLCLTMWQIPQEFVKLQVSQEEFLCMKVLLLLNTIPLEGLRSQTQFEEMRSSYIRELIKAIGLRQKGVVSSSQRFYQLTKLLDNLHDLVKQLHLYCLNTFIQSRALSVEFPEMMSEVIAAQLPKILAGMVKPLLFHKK
Sequence of Cytochrome P450 2D6 (Homo sapiens) (P10635 whole entry, looked up): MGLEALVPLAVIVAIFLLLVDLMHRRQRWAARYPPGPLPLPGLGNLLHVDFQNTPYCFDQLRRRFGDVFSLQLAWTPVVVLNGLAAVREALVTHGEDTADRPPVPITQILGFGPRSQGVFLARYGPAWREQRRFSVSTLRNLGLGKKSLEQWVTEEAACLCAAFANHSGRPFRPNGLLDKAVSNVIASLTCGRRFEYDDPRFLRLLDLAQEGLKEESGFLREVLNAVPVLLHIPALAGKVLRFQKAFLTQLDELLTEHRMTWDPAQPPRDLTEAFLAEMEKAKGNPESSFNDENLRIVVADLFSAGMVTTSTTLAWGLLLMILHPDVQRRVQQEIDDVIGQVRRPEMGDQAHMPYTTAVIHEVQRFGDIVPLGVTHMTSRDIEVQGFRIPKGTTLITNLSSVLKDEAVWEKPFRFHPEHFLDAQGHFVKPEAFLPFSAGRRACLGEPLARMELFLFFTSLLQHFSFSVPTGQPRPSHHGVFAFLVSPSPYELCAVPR
Sequence of Nuclear receptor subfamily 1 group I member 2 (Rattus norvegicus) (Q9R1A7 whole entry, looked up): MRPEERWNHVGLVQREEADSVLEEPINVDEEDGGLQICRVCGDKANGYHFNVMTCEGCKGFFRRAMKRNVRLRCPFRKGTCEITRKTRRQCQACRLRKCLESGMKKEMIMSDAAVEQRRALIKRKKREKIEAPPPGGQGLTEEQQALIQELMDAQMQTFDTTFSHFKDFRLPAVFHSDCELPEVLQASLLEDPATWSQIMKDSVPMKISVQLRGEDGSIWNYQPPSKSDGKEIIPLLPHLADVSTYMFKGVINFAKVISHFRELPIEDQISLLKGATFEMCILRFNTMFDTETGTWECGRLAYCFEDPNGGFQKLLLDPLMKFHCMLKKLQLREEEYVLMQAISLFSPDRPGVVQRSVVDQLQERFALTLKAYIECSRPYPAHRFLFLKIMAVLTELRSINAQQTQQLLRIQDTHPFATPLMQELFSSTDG

For the compound `O=c1cc[nH]c(=O)[nH]1`, the Potency entry in assay [1], in [2], in assay [3], in assay [4], in assay [5] and in assay [6] was “inactive” in each case. Further, the Potency result in [7], in assay [10], in [11], in [12], in assay [13] and in assay [15] was “inactive” in each case. Further, the Potency entry in assay [16], in assay [18], in assay [19] and in [20] was “inactive” each time. The result in [8], in [9] and in assay [14] was inactive. Besides, the max activation in assay [17] was -0.198%.
Regarding `COC1=CC(=O)C[C@@H](C)[C@]12Oc1c(Cl)c(OC)cc(OC)c1C2=O`, the Potency result in [1], in assay [2], in [4], in assay [5], in assay [6] and in [7] was “inactive” throughout. In addition, the Potency entry in assay [10], in [11], in assay [13], in [15] and in assay [20] was “inactive” in each case. Moreover, the Potency was 27.1 µM (active) and 30.6 µM (active) in assay [3]; 24.1 µM (active) and 61.1 µM (active) in assay [12]; 28.2 µM (active) in assay [17]. For the same compound, the call in [8], in assay [9] and in assay [14] was inactive.
With `CCCCCCCCCCCCCCCCCC(=O)OCC(O)CO` (centres undefined), the Potency entry in [1], in assay [2], in [3], in assay [4], in assay [5] and in assay [6] was “inactive” throughout. Besides, the Potency entry in assay [7], in assay [10], in [11], in [12], in [13] and in [15] was “inactive” in each case. Besides, the Potency result in assay [16], in [18], in assay [19] and in assay [20] was “inactive” throughout. In addition, the result in assay [8], in assay [9] and in assay [14] was inactive. For the same compound, in assay [17], the max activation is 0.317%.
Regarding `Nc1ccc(N=Nc2ccccc2)c(N)n1`, the Potency in assay [1] is 30.8 µM (active) and 24.3 µM (active) and 26.6 µM (active); in [3] it was 43.3 µM (active); in assay [13], 48.8 µM (active) and 48.6 µM (active) and 26.6 µM (active); in [15], 21.1 µM (active); in [16] it was 27.4 µM (active) and 27.3 µM (active) and 6.68 µM (active); in assay [20], 40.1 µM (active) and 35.6 µM (active) and 12.3 µM (active). Besides, the Potency entry in assay [2], in [4], in assay [5], in assay [6], in assay [7] and in assay [10] was “inactive” in each case. In addition, the compound was called inactive in [8], in assay [9] and in assay [14].
As for `C=CCOC(=O)CC(C)C`, the Potency result in [1], in [2], in assay [3], in assay [4], in assay [5] and in assay [6] was “inactive” in each case. Besides, the Potency result in assay [7], in [10], in assay [11], in [12], in assay [13] and in assay [15] was “inactive” in each case. Further, the Potency result in assay [16] and in assay [20] was “inactive” throughout. Also, the result in assay [8], in assay [9] and in [14] was inactive.
Take `COc1ccccc1NC(=O)CC(C)=O`: the Potency entry in assay [1], in [2], in assay [3], in assay [4], in assay [5] and in assay [6] was “inactive” each time. The Potency entry in [7], in assay [10], in assay [11], in [13], in assay [15] and in assay [20] was “inactive” each time. The result in [8], in assay [9] and in assay [14] was inactive. For the same compound, in assay [16], the Potency was 61.1 µM (active).
As to `CCCCCCCC(=O)OCC(O)CO` (centres undefined), the Potency result in assay [1], in assay [2], in [3], in [4], in assay [5] and in [6] was “inactive” throughout. For the same compound, the Potency entry in assay [7], in assay [10], in assay [11], in assay [13], in assay [15] and in assay [16] was “inactive” in each case. Also, the Potency entry in assay [18] and in [19] was “inactive” in each case. For the same compound, the compound was called inactive in assay [8], in assay [9] and in [14]. Moreover, the max activation in [17] is -5.07%. In assay [20], the Potency was 39.9 µM (active).
